Assay results taken from PubChem BioAssay (Tox21).
“And” between values parts separate entries of the source, which are not always exact repeats. Equal values may be shown once. The source made the active and inactive calls. Where a call stands in place of a potency, no number is given. Unless noted, calls follow the shape of the dose curve; as a rule, active = well fitted curve in the direction sought with a large enough effect in the repeat runs; inconclusive = weak or mixed curves; inactive = no such curve, though single readings can be large; an effect the other way counts as inactive or inconclusive.

Experiments:
[1] = qHTS assay to identify small molecule antagonists of the estrogen receptor alpha (ER-alpha) signaling pathway - cell viability counter screen (AID 743074; calls by dose curve;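 also: HEK293 cells carrying ER-alpha-UAS-bla reporter stimulated with 17beta-estradiol; nearly all actives have a fitted effect of over 45% in size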)
[2] = qHTS assay to identify small molecule antagonists of the estrogen receptor alpha (ER-alpha) signaling pathway using the BG1 cell line - cell viability counter screen (AID 743081);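 also: compound given together with 17beta-estradiol as the ER stimulus; nearly all actives have a fitted effect of over 45% in size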; also: potency is read from the fitted curve at half-maximal effect
[3] = target: Aromatase (Homo sapiens) (UniProt P11511); assay: qHTS assay to identify aromatase inhibitors (AID 743083); also: nearly all actives have a fitted effect of over 55% in size; also: potency is read from the fitted curve at half-maximal effect
Sequence of Aromatase (Homo sapiens) (P11511 whole entry, looked up): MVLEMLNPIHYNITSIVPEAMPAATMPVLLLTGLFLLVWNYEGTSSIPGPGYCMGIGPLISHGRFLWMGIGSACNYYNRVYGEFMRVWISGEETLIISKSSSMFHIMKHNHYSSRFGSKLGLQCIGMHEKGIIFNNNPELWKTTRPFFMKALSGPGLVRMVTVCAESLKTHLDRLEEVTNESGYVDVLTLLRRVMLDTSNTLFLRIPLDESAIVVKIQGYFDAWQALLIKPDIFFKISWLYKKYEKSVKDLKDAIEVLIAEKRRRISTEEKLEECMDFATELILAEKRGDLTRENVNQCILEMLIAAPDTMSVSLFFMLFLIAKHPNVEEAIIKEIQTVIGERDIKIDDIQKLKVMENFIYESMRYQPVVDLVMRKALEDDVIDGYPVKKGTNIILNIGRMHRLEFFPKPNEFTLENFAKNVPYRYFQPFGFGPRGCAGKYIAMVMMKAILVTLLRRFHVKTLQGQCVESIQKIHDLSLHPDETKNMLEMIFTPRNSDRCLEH

[4] = target: Estrogen receptor (Homo sapiens) (UniProt P03372); assay: qHTS assay to identify small molecule antagonists of the estrogen receptor alpha (ER-alpha) signaling pathway (AID 743069; active = well fitted curve in the direction sought with a large enough effect in the signal ratio in the repeat runs, not every such curve was filed as active; inconclusive = weak or mixed curves, or effect the other way; inactive = no such curve, though single readings can be large or run the other way; the % refers to the signal ratio; also: potency is read from the fitted curve at half-maximal effect)
Sequence of Estrogen receptor (Homo sapiens) (P03372 whole entry, looked up): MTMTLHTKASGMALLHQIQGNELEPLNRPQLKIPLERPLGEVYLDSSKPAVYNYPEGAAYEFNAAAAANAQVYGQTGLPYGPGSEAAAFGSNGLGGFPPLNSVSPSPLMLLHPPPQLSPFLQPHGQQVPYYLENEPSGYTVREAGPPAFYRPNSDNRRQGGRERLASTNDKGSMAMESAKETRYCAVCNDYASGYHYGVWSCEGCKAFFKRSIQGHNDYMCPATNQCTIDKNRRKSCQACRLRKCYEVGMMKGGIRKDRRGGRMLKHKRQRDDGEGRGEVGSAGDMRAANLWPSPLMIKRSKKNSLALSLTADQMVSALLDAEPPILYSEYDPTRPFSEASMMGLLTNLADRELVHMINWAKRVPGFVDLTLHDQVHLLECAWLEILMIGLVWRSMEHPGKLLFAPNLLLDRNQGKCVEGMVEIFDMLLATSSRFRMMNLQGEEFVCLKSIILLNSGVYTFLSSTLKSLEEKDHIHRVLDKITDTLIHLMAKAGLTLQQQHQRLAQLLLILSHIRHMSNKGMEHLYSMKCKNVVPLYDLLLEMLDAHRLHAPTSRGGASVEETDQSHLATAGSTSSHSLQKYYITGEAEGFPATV
In short: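 A 17beta-estradiol challenge was applied right after compound transfer to ER-alpha-UAS-bla HEK293 cells previously kept in charcoal-stripped serum. Plates stood 18 hr at 37C and 5% CO2; fluorescence was read following 2 hr FRET substrate loading at room temperature.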

[5] = target: Estrogen receptor (Homo sapiens) (UniProt P03372); assay: qHTS assay to identify small molecule agonists of the estrogen receptor alpha (ER-alpha) signaling pathway (AID 743075; calls by dose curve;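 also: HEK293 GripTite cells with ER-alpha and UAS-driven beta-lactamase reporter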; also: potency is read from the fitted curve at half-maximal effect)
[6] = target: Estrogen receptor (Homo sapiens) (UniProt P03372); assay: qHTS assay to identify small molecule agonists of the estrogen receptor alpha (ER-alpha) signaling pathway using the BG1 cell line (AID 743079); details: BG1Luc4E2 cells, ERE-luciferase agonist, 22 h; activation: at 70.3 µM (top of the series); also: nearly all actives have a fitted effect of over 20% in size; also: potency is read from the fitted curve at half-maximal effect
[7] = qHTS assay to identify small molecule antagonists of the estrogen receptor alpha (ER-alpha) signaling pathway using the BG1 cell line (AID 743080; calls by dose curve; also: nearly all actives have a fitted effect of over 25% in size)
In short: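 Antagonist mode: compounds in DMSO were pinned onto BG1-Luc-4E2 cells alongside 17beta-estradiol agonist, incubated 21.5 h, and ERE-driven luciferase measured with ONE-Glo. Cytotoxicity was multiplexed using CellTiter-Fluor fluorescence.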

SMILES	Potency [1]	Potency [2]	Potency [3]	Potency [4]	Potency [5]	Potency [6]	Potency [7]	activation [6]
CCOC(=O)C1=C(COCCN)NC(C)=C(C(=O)OC)C1c1ccccc1Cl (centres undefined)	inactive	inactive	29.8 µM (active) and 9.44 µM (active)					
COC(F)(F)C(Cl)Cl	inactive	inactive	inactive	inactive	inactive	inactive	inactive	
CO[C@H]1C[C@H](O[C@H]2[C@H](C)[C@@H](O[C@@H]3O[C@H](C)C[C@H](N(C)C)[C@H]3OC(C)=O)[C@@H](C)C[C@]3(CO3)C(=O)[C@H](C)[C@@H](OC(C)=O)[C@@H](C)[C@@H](C)OC(=O)[C@@H]2C)O[C@@H](C)[C@@H]1OC(C)=O	inactive	inactive	inactive					
CCOC(=O)CCC(=O)O[C@H]1[C@H](O[C@@H]2[C@@H](C)[C@H](O[C@H]3C[C@@](C)(OC)[C@@H](O)[C@H](C)O3)[C@@H](C)C(=O)O[C@H](CC)[C@@](C)(O)[C@H](O)[C@@H](C)C(=O)[C@H](C)C[C@@]2(C)O)O[C@H](C)C[C@@H]1N(C)C	inactive		inactive	inactive	inactive	inactive	inactive	
COC(=O)CCC(=O)CN	inactive	inactive	inactive	inactive	inactive	inactive	inactive	
CCC(CN)CC(C)CCNCC(O)CNCC(C)CC(CC)CN (centres undefined)	inactive	inactive	inactive	inactive	inactive	inactive	inactive	
CCC(=O)OCC(=O)[C@@]1(OC(=O)CC)[C@@H](C)C[C@H]2[C@@H]3CCC4=CC(=O)C=C[C@]4(C)[C@@]3(F)[C@@H](O)C[C@@]21C	inactive		3.76 µM (active)		23.9 µM [fluorescent] (active)			
N[C@@H](C(=O)N[C@@H]1C(=O)N2C(C(=O)O)=C(CSc3cn[nH]n3)CS[C@H]12)c1ccc(O)cc1	inactive	inactive	inactive					
CCOC(=O)c1cc(-c2ccccc2)nc2ccc(C)cc12	inactive	inactive	inactive		inactive	inactive	inactive	
C[N+]1(C)CCN(CC(O)(c2ccccc2)C2CCCCC2)CC1 (centres undefined)	inactive	inactive	inactive					
CCN(CC)Cc1cc(Nc2ccnc3cc(Cl)ccc23)ccc1O	inactive		inactive					
CNc1cc(OC)c(C(=O)N[C@H]2CCN(Cc3ccccc3)[C@H]2C)cc1Cl	inactive		inactive	inactive	inactive	inactive	inactive	
CCCCC(=O)O[C@H]1CC[C@H]2[C@@H]3CCc4cc(O)ccc4[C@H]3CC[C@]12C	inactive	inactive	inactive		0.0006 µM [inconclusive] (active)		inactive	61.2% (active)
CCOC(=O)CN[C@@H](C(=O)N1CC[C@H]1C(=O)NCc1ccc(/C(N)=N/O)cc1)C1CCCCC1	inactive	inactive	inactive		inactive	inactive	inactive	
CO[C@H]1C=CO[C@@]2(C)Oc3c(C)c(O)c4c(O)c(c(/C=N/N5CCN(C6CCCC6)CC5)c(O)c4c3C2=O)NC(=O)/C(C)=C\C=C[C@H](C)[C@H](O)[C@@H](C)[C@@H](O)[C@@H](C)[C@H](OC(C)=O)[C@@H]1C	inactive	26.6 µM (active)	33.5 µM (active)	19 µM [inconclusive] (active)	inactive			
O=C(COc1ccc(Cl)cc1)OCCNC12CC3CC(CC(C3)C1)C2	inactive	inactive	inactive	inactive	inactive	inactive	inactive	
CC(C)(C)C(=O)OCOC(=O)[C@@H]1N2C(=O)[C@@H](N=CN3CCCCCC3)[C@H]2SC1(C)C	inactive		inactive	inactive	inactive	inactive	inactive	
CC1(C)S[C@@H]2[C@H](NC(=O)C(N)c3ccccc3)C(=O)N2[C@H]1C(=O)OC1OC(=O)c2ccccc21 (some centres undefined)	inactive	inactive	inactive					
Cc1cc(C(=O)NNCc2ccccc2)no1	inactive	inactive	inactive	inactive	inactive	5.07 µM (active)		
CC[C@@]1(O)C[C@H](O[C@H]2C[C@H](N(C)C)[C@H](O[C@H]3C[C@H](O)[C@H](O[C@H]4CCC(=O)[C@H](C)O4)[C@H](C)O3)[C@H](C)O2)c2c(cc3c(c2O)C(=O)c2c(O)cccc2C3=O)[C@H]1C(=O)OC	inactive		2.66 µM (active)	6.01 µM [inconclusive] (active)		2.98 µM (active)		
